Assay results from PubChem BioAssay AID1053117 (Broad Institute, 2014).
Entries with a potency or affinity are not part of this list. A number with no mark means an inactive call.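 The calls were made as follows: active = compounds lowering cell ATP signal with a fitted half-effect dose at most twice the top valid dose; inconclusive = flat curve with 30 to 70% signal loss, or bad fit; inactive = wrong direction, flat within 30%, or weaker than limit.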

Assay: HEK293 cell cytotoxicity, dose response, cytotoxicity control, cherry-picks, set 5 (AID 1053117);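 also: more negative means greater loss of ATP signal and more cytotoxicity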
Settings: HEK293T viability, CellTiter-Glo ATP luminescence, 72 h; series mostly up to 26 µM; activity change, negative = cytotoxicity: at the top concentration

SMILES	activity change, negative = cytotoxicity
CC(C)C(=O)Nc1ccc2c(c1)C(=O)N(C)[C@@H]1CC[C@H](CC(=O)O)O[C@@H]1CO2	-14.7% [at 23.5 µM]
COC(=O)C[C@@H]1CC[C@H]2[C@@H](COc3ccc(NC(=O)Cc4cccs4)cc3C(=O)N2C)O1	-13.2% [at 23.5 µM]
O=C(C[C@@H]1C[C@@H]2c3cc(NC(=O)c4ccc5c(c4)OCO5)ccc3O[C@@H]2[C@@H](CO)O1)NCc1ccc(Oc2ccccc2)cc1	-12.6%
Cc1cc(C)c(S(=O)(=O)Nn2cnnc2)c(C)c1	-20.2%
O=C(CSc1nc2ncc(Cl)cc2[nH]1)c1c[nH]c2ccccc12	1.16%
Cn1cc([N+](=O)[O-])c(C(=O)Nc2cc(Oc3ccccc3)cc([N+](=O)[O-])c2)n1	-11.3%
O=C(Nc1ccccc1F)N1C[C@H]2[C@@H](c3ccccc31)[C@H](CO)N2C(=O)C1CC1	-4.41%
C[C@@H]1CN([C@H](C)CO)C(=O)c2cc(NC(=O)C3CCCCC3)ccc2O[C@@H]1CN(C)Cc1ccc(-c2ccccc2)cc1	-12.7%
CC(=O)Nc1cccc(-c2ccnc3c2CC(C)(C(=O)Nc2cccc(C(F)(F)F)c2)O3)c1 (centres undefined)	-8.05%
Cc1cccc(NC(=O)c2ccc(C3SCC(=O)N3CCc3ccccc3)cc2)c1 (centres undefined)	-18.7%
COc1ccc(CCNC(=O)C2CCN(Cc3nc(-c4ccccc4F)oc3C)CC2)cc1OC	3.94%
COc1cccc(CNC(=O)CCc2nnc3ccc(NCCCN4CCCC4=O)nn23)c1	-17.4%
C[C@H](CO)N1C[C@H](C)[C@@H](CN(C)Cc2ccc(-c3ccccc3)cc2)Oc2ccc(NC(=O)CCCN(C)C)cc2C1=O	-13.9%
CO[C@@H]1CN(C)C(=O)c2ccc(NC(=O)c3ccc(-c4ccccc4)cc3)cc2OC[C@@H](C)NC[C@@H]1C	-18.6%
C[C@H](CO)N1C[C@H](C)[C@@H](CN(C)Cc2ccc(-c3ccccc3)cc2)Oc2ccc(NC(=O)C3CCCCC3)cc2C1=O	-16.4%
O=C(NCCS(=O)(=O)N1CCN(c2ccc(F)cc2)CC1)c1ccc(Br)o1	-14.8%
Nc1nc(-c2cc3c(cc2Cl)OCCO3)cs1	-9.84%

SMILES	activity change, negative = cytotoxicity
COc1ccc(C)cc1N(CC(=O)Nc1cccc(N(C)S(C)(=O)=O)c1)S(C)(=O)=O	-22.8%
COC(=O)c1c(NC(=O)CN2CCN(c3ccccc3Cl)CC2)sc(C)c1C	-32.1%
C[C@@H]1CN([C@H](C)CO)C(=O)c2cc(NC(=O)CCCN(C)C)ccc2O[C@H]1CN(C)Cc1ccc(-c2ccccc2)cc1	-10.5%
CCOC(=O)C1=C(C)Nc2nc3ccccc3n2C1c1ccncc1 (centres undefined)	-6.47%
C[C@@H]1CN([C@@H](C)CO)C(=O)c2cc(-c3ccccc3)cnc2O[C@@H]1CN(C)Cc1ccccc1	-16.4%
C[C@@H]1CN([C@H](C)CO)C(=O)c2cc(NC(=O)CCCN(C)C)ccc2O[C@@H]1CN(C)Cc1ccc(-c2ccccc2)cc1	-8.69%
CSc1ccccc1C(=O)C1CCCN(C(=O)CCc2cccnc2)C1 (centres undefined)	-14.4%
C[C@H]1CN([C@@H](C)CO)C(=O)c2cc(NC(=O)CCCN(C)C)ccc2O[C@@H]1CN(C)Cc1ccc(-c2ccccc2)cc1	-15.9%
Cc1ccc(O)c(-c2cc(-c3cccc(Br)c3)n[nH]2)c1	6.7%
COCC(=O)Nc1ccc2c(c1)C(=O)N(C)[C@@H]1CC[C@H](CC(=O)NCc3ccccc3Cl)O[C@H]1CO2	-9.44%
Cc1ccc(S(=O)(=O)N2CC3(C)CN(S(=O)(=O)c4ccc(C)cc4)CC(C)(C2)C3=O)cc1	-8.44%
CCOC(=O)c1nnn(-c2ccc(OC)cc2)c1N	-7.76%
NC(=O)C1=C[C@H](c2coc3ccccc3c2=O)C[C@H](OCCCCO)O1	0.511%
Cc1ccc(S(=O)(=O)N2CC[C@@H]3[C@H]2c2cc(-c4cccc(C(=O)N(C)C)c4)ccc2N[C@@H]3CO)cc1	-11.6% [at 23.5 µM]
C[C@H](CO)N1C[C@H](C)[C@@H](CN(C)Cc2ccccc2)Oc2ncc(-c3ccccc3)cc2C1=O	-17.1%
O=S(=O)(c1ccccc1F)N1CC[C@@H]2[C@H](CO)Nc3ccc(-c4cccc(F)c4)cc3[C@@H]21	-20.6%
COCC(=O)Nc1ccc2c(c1)C(=O)N(C)[C@H]1CC[C@@H](CC(=O)NCc3ccccc3Cl)O[C@@H]1CO2	-9.24%
